From PubChem BioAssay

Experiment: probe aNOTCH3 binding on compound microarray – biochemical, small-molecule microarray, 635/667 nm fluorescence, primary screen (AID 1120);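 further: probe is a biotin-tagged antibody raised against NOTCH3 rather than NOTCH3 protein; score merges spot fluorescence near 667 nm with spot signal to noise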
Conditions: higher = more signal

| SMILES | composite z-score |
| --- | --- |
| COCCOC(=O)N1C(=O)[C@@]2(c3ccccc31)[C@H](c1ccc(O)cc1)N1[C@H](c3ccccc3)[C@H](c3ccccc3)OC(=O)[C@H]1[C@@H]2C(=O)Nc1nc2ccccc2s1 | 0.351 |
| NC(=O)NCC#Cc1ccc2c(c1)[C@]1(C(=O)N2)[C@H](C(=O)Nc2nc3ccccc3s2)[C@H]2C(=O)O[C@H](c3ccccc3)[C@H](c3ccccc3)N2[C@@H]1c1ccccc1OCCO | 1.1 |
| COCCOC(=O)N1C(=O)[C@@]2(c3ccccc31)[C@H](c1ccccc1OCCO)N1[C@H](c3ccccc3)[C@H](c3ccccc3)OC(=O)[C@H]1[C@@H]2C(=O)N1CCN(c2ncccn2)CC1 | -0.0345 |
| COC(=O)[C@@]1(Cc2ccc(F)cc2)[C@H]2c3cc(C(=O)N4CCCC4)n(CCCNc4ncc(C(F)(F)F)cc4Cl)c3C[C@H]2CN1C(=O)c1ccccc1 | 0.69 |
| CC(C)C[C@@H]1NC(=O)[C@@H]2C[C@H](C(=O)NCc3ccc(F)cc3)[C@H](c3cccc(OCCO)c3)N2C1=O | -0.229 |
| C=CCC(OC(C)=O)[C@@H]1[C@@H](N(Cc2cc3ccccc3o2)C(=O)c2cccc3ccccc23)c2cc(OCCCO)ccc2N1C(=O)c1ccc(-c2ccccc2)cc1 (some centres undefined) | 0.0779 |
| C#C[C@H](O[Si](C#Cc1ccc(Oc2ccccc2)cc1)(C(C)C)C(C)C)c1ccccc1 | 0.0122 |
| O=C1N[C@@H](Cc2ccccc2)C(=O)N2[C@@H]1C[C@@H](C(=O)O)[C@H]2c1cccc(OCCO)c1 | -0.0362 |
| COCCCNC(=O)[C@@]1(C)c2ccccc2C(=O)N(C(C)C)[C@H]1c1ccc(CO)cc1 | 0.0001 |
